Reference: PubChem BioAssay AID652104 (National Center for Advancing Translational Sciences (NCATS), 2013)
“And” between values parts separate entries of the source, which are not always exact repeats. Equal values may be shown once. Screen size: about 410,000 compounds; about 7,200 (1.8%) were called active. About 7% were inconclusive and are not listed. Calls follow the shape of the dose curve; as a rule, active = well fitted activation curve with a large enough effect; inconclusive = small, poorly fitted or top-dose-only effect, or another doubt; inactive = no such curve, though single readings can be large or run the other way. This excerpt belongs to a sample that is enriched for actives.

Assay: qHTS of TDP-43 Inhibitors; also: nearly all actives have a fitted effect of over 50% in size; as to growth rescue (activation): % of control where 0% means no effect
Settings: TDP-43 expressing yeast growth rescue, BacTiter-Glo, 24 h; series mostly up to 46.1 µM; growth rescue (activation): at the top concentration
Outline: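 Luminescence from BacTiter-Glo reports growth of TDP-43-expressing yeast after 24 hr at 30 deg C with compound. Cells were raffinose-pregrown to mid-log, then seeded in galactose medium at OD600=0.02.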
Potency is read from the fitted curve at half-maximal effect.

Growth rescue (activation), inactive:
O=C(CC(NCc1cccnc1)C(=O)O)Nc1ccc(O)cc1 (configuration not stated) 0.784%
COc1cc(C(c2c(NC(=O)c3ccco3)sc(C)c2C)N2CCOCC2)cc(OC)c1OC (configuration not stated) 7.65%
Cc1ccc(CN2CCC(CNC(=O)c3cnn(-c4ccccc4Cl)c3C3CCN(C(=O)OC(C)(C)C)CC3)CC2)cc1 0%
Cc1cc(NC(=O)CSCc2nc(-c3cccc(Cl)c3)oc2C)no1 -9.69%
CC(=O)Nc1ccc(NC(=O)C2CCCN2S(=O)(=O)c2cccc(C(F)(F)F)c2)cc1 (configuration not stated) 14.9%
COc1ccccc1-c1n[nH]nc1C1=CC(=O)CC(C)(C)C1 0%
COc1cccc2c1cc1c(=O)n(CC(=O)N3CCN(c4cccc(Cl)c4)CC3)nc(C)n12 7.4%
Cc1cc(C)c2oc(C(=O)Nc3ccc(S(=O)(=O)N4CCCCCC4)cc3)cc(=O)c2c1 14.9%
O=C(NCc1cccnc1)C(=O)NCC(c1cccnc1)N1CCN(c2ccccc2)CC1 (configuration not stated) 6.7%
CC(=O)Nc1ccc(NC(=O)CCCc2nc(-c3ccc(C(C)(C)C)cc3)no2)cc1 19.7%
CCOc1ccc(N(CC)S(=O)(=O)N2CCCC(C(=O)NCc3ccc(SC)cc3)C2)cc1 (configuration not stated) 14.4%
CC(=O)N1c2ccccc2CC1C(=O)N1CCN(c2ccc(F)cc2)CC1 (configuration not stated) 23.9%
COC(=O)c1c(NC(=O)c2cc(=O)c3c(C)cc(C)cc3o2)sc2c1CCCC2 0%
COc1nc(N=C(N)N)nc2c(C)cccc12 15%
CCC(C(=O)Nc1cccc(-c2nc3cccnc3s2)c1C)c1ccccc1 (configuration not stated) -2.05%
CC(C)Oc1cc(F)ccc1-c1cc(C(=O)Nc2cccc(Cl)c2)[nH]n1 -0.284%
CCN1CCN(C(=O)CN(C)S(=O)(=O)c2ccc3ccccc3c2)CC1 4.91%
O=C(COC(=O)/C=C/c1ccc2c(c1)OCO2)NC1CCS(=O)(=O)C1 (configuration not stated) -7.5%
Cc1cc2c(cc1C)C(c1cccc(OC(C)C)c1)CC(=O)N2 (configuration not stated) 11.2%
C[n+]1ccc(/C=C/c2c[nH]c3ccccc23)cc1 -10.3%
COc1cccc(C(c2c(O)cc(C)n(Cc3ccco3)c2=O)N2CCN(c3ccccc3)CC2)c1 (configuration not stated) 16.2%
CCOC(=O)c1c(NC(=O)COc2cc(C)ccc2C(C)C)sc(C)c1C 8.05%
CCOC(=O)C1=C(c2ccccc2)Nc2ncnn2C1c1ccc(Cl)cc1 (configuration not stated) -5.42%
Cc1ccc(C(=O)Nc2ccc(C(=O)O)cc2)cc1S(=O)(=O)Nc1ccccc1 22.9%
COc1cc(C(=O)NC(=S)NCc2ccco2)cc(OC)c1OC -2.12%
O=C(Cn1cc(SCc2ccccc2)c2ccccc21)N1CCCCC1 0%
Nc1nc(NCC2CCCO2)nc(Nc2ccccc2F)c1[N+](=O)[O-] (configuration not stated) -0.227%
CCc1cnc2c(c1SCC(=O)c1ccccc1)c(=O)n(C)c(=O)n2C 16.8%
Cc1ccc(S(=O)Cc2ccc(C(=O)N3CCN(C4CCCCC4)CC3)o2)cc1 (configuration not stated) -22.5%
CCCn1nc(C(=O)OCc2nc(N)nc(Nc3ccccc3C)n2)c2ccccc2c1=O 9.98%
CCc1ccc(NC(=O)c2sc3nc4c(cc3c2N)CN(CC)CC4)cc1 26.6%
O=S(=O)(Cc1ccc(Cl)cc1Cl)c1ccc(Cl)cc1 -14.4%
Cc1ccc(Cl)cc1NC(=O)/C(C#N)=C\c1cn(Cc2ccc(F)cc2)c2ccccc12 21.4%
CS(=O)(=O)c1ccc(-c2nnc(NC(=O)c3ccc4c(c3)OCCO4)o2)cc1 0%
Cc1ccc(CSc2oc(-c3cccs3)nc2S(=O)(=O)c2ccc(C)cc2)cc1 -1.5%
O=C(Cn1c(=O)n(Cc2cccs2)c(=O)c2cccnc21)Nc1ccc(F)cc1 -9.45%
CC(C)(C)c1ccc(S(=O)(=O)NC(=O)C2(C)CCN2C(=O)CC2CC2)cc1 (configuration not stated) 12.9%
Cc1cccc(C(=O)Nc2ccc(-c3nc4ncccc4o3)cc2C)c1 15.3%
COc1ccccc1CCC(=O)NNC(=O)c1ccncc1 -23.5%
COc1ccc(S(=O)(=O)c2cn(C)c3cc(N4CCCCC4)c(F)cc3c2=O)cc1 21.4%
Cc1cc(OCc2ccc(C(=O)Nc3ccc(C(=O)O)cc3)o2)ccc1Cl -9.15%
COc1ccccc1N1CCN(C2C(=O)c3ccccc3N2C(C)=O)CC1 (configuration not stated) 25.8%
COc1cccc(CNc2nccn(-c3ccc(OC)c(OC)c3)c2=O)c1 15.3%
CCOc1ccc(C(=O)NCC(=O)N2CCN(c3ccc(C(F)(F)F)cn3)CC2)cc1 15.3%
O=C(Oc1ccc(Br)cc1C(=S)N1CCOCC1)c1cccc([N+](=O)[O-])c1 11%
O=C(NC1CC(=O)N(c2ccc(F)cc2)C1)c1ccc(S(=O)(=O)N2CCCC2)cc1 (configuration not stated) 24.6%
O=C(c1ccco1)N1CCN=C1SCc1cccc(Cl)c1 4.84%
COc1cccc(C(=O)NCc2ccc3c(c2)CCN3C(=O)c2ccncc2)c1 28.9%
CCc1ccc(S(=O)(=O)n2ccnc2)cc1 16.1%
CS(=O)(=O)N(CC(=O)Nc1ccc(F)cc1)C1CCCCC1 14.6%
Cc1oc2ccc(O)c(CN3CCC(C)CC3)c2c1C(=O)Nc1ccccc1 18.6%
COC(=O)c1cc(NC(=O)c2sc3ccccc3c2Cl)cc(C(=O)OC)c1 11.6%
COc1ccc(-c2nc3ccccc3o2)cc1NC(=O)c1cc([N+](=O)[O-])ccc1N1CCOCC1 13.1%
CCCCN1C(=O)c2[nH]nc(-c3ccccc3O)c2C1c1cccc(OCc2ccccc2)c1 (configuration not stated) 0%
CCOC(=O)c1cccc(NS(=O)(=O)c2cc(-c3cnc(C)o3)ccc2OC)c1 22.8%
COc1ccc(-c2ccc(CCC(=O)O)n2-c2ccc(O)cc2)cc1 -16.9% [at 9.22 µM]
Cc1cccc(C(=O)Nc2ccc(-c3nc4ccccc4s3)c(C)c2)c1 29.6%
COc1ccc(OC)c(C(=O)c2ccc(C(=O)N3CCN(Cc4csc(C)n4)CC3)cc2)c1 -12.4%
O=C(NCc1ccc(F)cc1)c1ccc(Cn2c(SCc3ccc(F)cc3)nc3cccnc32)cc1 21.8%
CC(Cc1cccs1)NC(=O)c1cccc(Cl)c1 (configuration not stated) -15.2% [at 0.397 µM]
COc1ccccc1C(=O)Nc1cccc(C(=O)N2CCOCC2)c1 -30.7%
CC(=O)Oc1ccc(-c2cccc(C(=O)N3CCCCC3)c2)cc1 -16% [at 1.82 µM]
Cc1ccc2nc3c(cc(C(=O)NC4CCCCC4)c(=N)n3C(C)C)c(=O)n2c1 19.8%
CCSc1nnc2c(n1)OC(c1ccc(OCC(=O)O)cc1)Nc1ccccc1-2 (configuration not stated) -36.7% [at 9.22 µM]
Cc1ccc(CCNC(=O)c2ccc3c(c2)nc2n3CCC(C)C2)cc1 (configuration not stated) 13.3%
CN(C)NC(=O)c1csnc1-c1c(Cl)cccc1Cl -9.43%
O=C(CSc1nnc(CNC(=O)c2ccc(F)cc2)o1)Nc1ccc2c(c1)OCO2 -0.573%
Cc1cc(-c2ccccc2)n2nc(-c3ccccc3)cc2n1 3.2%
O=C1CN(C(=O)Nc2ccccc2C(F)(F)F)C(c2ccccc2)c2c(sc3c2CCCC3)N1 (configuration not stated) 24.1%
COc1ccc(CNC(=O)CSc2nc3ccccc3nc2Cc2ccccc2)cc1 8.1%
COc1cc(NC(=O)CSc2nc3nc(C)c(Cc4ccc(C)cc4)c(C)n3n2)cc(OC)c1OC 28.1%
O=C(CCSc1ccccc1)N1CCN(c2ccccc2F)CC1 -9.85% [at 9.22 µM]
CCN(CCCNC(=O)c1ccc(Sc2ccc(C)cc2)c(NC(C)=O)c1)c1cccc(C)c1 14.4%
CCOc1ccc(/C=C(\C#N)c2nc3ccccc3c(=O)[nH]2)cc1OC 29%
Cc1ccc(CNC(=O)CCC(=O)N2CC(C)Sc3ccccc32)cc1 (configuration not stated) 21.1%
Cc1ccc(NC(=O)C2CC(c3ccc(F)cc3)=NO2)cc1 (configuration not stated) -11.8%
CCc1ccccc1NS(=O)(=O)c1ccc2nc(-c3ccccc3)[nH]c2c1 23%

Potency, active:
O=C(COC(=O)/C=C/c1cccc(Cl)c1)NCc1cccs1 20 µM
CCCc1c(C(=O)O)cnn1-c1ccc(Cl)cc1 20 µM
COc1ccc(-c2csc(C(O)c3cccc(Cl)c3)n2)cn1 (configuration not stated) 25.1 µM
Cc1ccc(OCC(=O)Nc2ccc(Cl)c(-c3nc4ccccc4[nH]3)c2)cc1C 22.4 µM
CCOc1ccc(C2=CC(c3ccccc3)n3ncnc3N2)cc1 (configuration not stated) 17.8 µM
CCOC(=O)c1ccc(-n2c(CCC(=O)O)ccc2-c2ccccc2)cc1 25.1 µM and 35.5 µM
Nc1ccccc1Sc1ccc(C(F)(F)F)cc1[N+](=O)[O-] 11.2 µM
CC(Cc1cccs1)N(Cc1ccc(Cl)cc1)C(=O)c1ccncc1 (configuration not stated) 35.5 µM
CCN(C(=O)C1CCCN(c2nc(-c3ccc(OC)cc3)no2)C1)c1ccc(OC)cc1 (configuration not stated) 22.4 µM
CSc1nnc(NC(=O)c2nc(S(=O)(=O)Cc3ccc(C)cc3)ncc2Cl)s1 11.2 µM
Cc1ccc(-n2cc3ccc([N+](=O)[O-])cc3n2)cc1 15.8 µM
O=C(Nc1cccc2cccnc12)c1cccc(Cl)c1 14.1 µM
COc1ccc(C(O)c2nc(-c3ccc4c(c3)OCO4)cs2)cc1 (configuration not stated) 14.1 µM
CN(C(=O)c1cc2c(=O)n3ccccc3nc2s1)C1CCCCC1 14.1 µM
Cc1cc2nc(-c3ccco3)c(Cc3cccc(F)c3)n2c(C)c1Br 3.16 µM
CCCOc1ccccc1C1CC(=O)Nc2cc3c(cc21)OCO3 (configuration not stated) 20 µM
CC1CC(=S)Nc2ccccc2N1Cc1ccccc1 (configuration not stated) 14.1 µM
COc1ccc(C2=NN(C(C)=O)C(c3ccccc3)C2)cc1 (configuration not stated) 14.1 µM
CCn1c(CSCc2c(Cl)cccc2Cl)n[nH]c1=S 11.2 µM
O=C(Nc1cccc(F)c1)NC1CCCc2ccccc21 (configuration not stated) 12.6 µM
